This note sets out measurements from the supplement of paper PMC10077471.

The structures appear in SMILES notation. The full ranking holds about 1,900 compounds; the median of “excess over highest single agent (ExcessHSA) synergy score, 6x6 matrix” is about -83, and the lowest 2% start at about -370. What follows is part of a selection rich in the lowest values, with near analogues and random picks from the rest.

For the assay, the system named is NCI-H446. As to the kind of experiment: excess over highest single agent (ExcessHSA) synergy score, 6x6 matrix; higher = less synergy (more negative = stronger synergy). As to conditions: 72 h; CellTiter-Glo viability.
Consider `Cc1cc(=O)c2c(O)c3c(O)cc(=O)c4c3c3c(cc(O)c1c23)C(C)(C)C=4O` + Cc1sc2c(c1C)C(c1ccc(Cl)cc1)=N[C@@H](CC(=O)OC(C)(C)C)c1nnc(C)n1-2 [NCGC00250412-19], for which the “excess over highest single agent” value was -128. Consider `Oc1ccc([C@@H]2Oc3ccc(O)cc3[C@@H]3CCC[C@@H]32)cc1` + Cc1sc2c(c1C)C(c1ccc(Cl)cc1)=N[C@@H](CC(=O)OC(C)(C)C)c1nnc(C)n1-2 [NCGC00250412-19], for which the “excess over highest single agent” value is -48.9. `N#Cc1cc(NC(=O)Nc2nnc(-c3ccncc3)s2)ccc1-c1cn[nH]c1` + Cc1sc2c(c1C)C(c1ccc(Cl)cc1)=N[C@@H](CC(=O)OC(C)(C)C)c1nnc(C)n1-2 [NCGC00250412-19]: the “excess over highest single agent” value turned out to be 313. As for `O=C(O)c1ccc2cc(-c3ccc(O)c(C45CC6CC(CC(C6)C4)C5)c3)ccc2c1` + Cc1sc2c(c1C)C(c1ccc(Cl)cc1)=N[C@@H](CC(=O)OC(C)(C)C)c1nnc(C)n1-2 [NCGC00250412-19], the “excess over highest single agent” value was -225. As to `CC(C)n1cnc2c(NCCCCCCNC(=O)OC(C)(C)C)nc(NCCO)nc21` + Cc1sc2c(c1C)C(c1ccc(Cl)cc1)=N[C@@H](CC(=O)OC(C)(C)C)c1nnc(C)n1-2 [NCGC00250412-19], the “excess over highest single agent” value is -65.3. With `CC1=C(C(=O)Nc2cc3cn[nH]c3cc2F)C(c2ccc(Cl)cc2F)N=C(c2ccnc(Cl)c2)N1` (configuration not stated) + Cc1sc2c(c1C)C(c1ccc(Cl)cc1)=N[C@@H](CC(=O)OC(C)(C)C)c1nnc(C)n1-2 [NCGC00250412-19] the figure was -142; with `COc1ccc2c(c1)CC[C@H](CN(C)CC(=O)O)[C@@H]2c1ccccc1` + Cc1sc2c(c1C)C(c1ccc(Cl)cc1)=N[C@@H](CC(=O)OC(C)(C)C)c1nnc(C)n1-2 [NCGC00250412-19], -220. With `CNC(=O)c1ccc(N2C(=S)N(c3cnc(C#N)c(C(F)(F)F)c3)C(=O)C23CCC3)cc1F` + Cc1sc2c(c1C)C(c1ccc(Cl)cc1)=N[C@@H](CC(=O)OC(C)(C)C)c1nnc(C)n1-2 [NCGC00250412-19] the figure was -9.84. With `CN(C)CCOc1cc(-c2cn[nH]c2)ccc1NC(=O)C1COc2ccccc2O1` (configuration not stated) + Cc1sc2c(c1C)C(c1ccc(Cl)cc1)=N[C@@H](CC(=O)OC(C)(C)C)c1nnc(C)n1-2 [NCGC00250412-19] the figure was -160. Consider `O=C(O)CCNc1cc(N2CCc3ccccc3CC2)nc(-c2ccccn2)n1` + Cc1sc2c(c1C)C(c1ccc(Cl)cc1)=N[C@@H](CC(=O)OC(C)(C)C)c1nnc(C)n1-2 [NCGC00250412-19], for which the “excess over highest single agent” value is -73.

For `CN1CCN(c2ncc(-c3cc(Cl)cc(Cl)c3Cl)c(N)n2)CC1` + Cc1sc2c(c1C)C(c1ccc(Cl)cc1)=N[C@@H](CC(=O)OC(C)(C)C)c1nnc(C)n1-2 [NCGC00250412-19], the “excess over highest single agent” value was -219. Take `CN(C)Cc1c(C(=O)NCCOc2ccc(C(=O)NO)cc2)oc2ccccc12` + Cc1sc2c(c1C)C(c1ccc(Cl)cc1)=N[C@@H](CC(=O)OC(C)(C)C)c1nnc(C)n1-2 [NCGC00250412-19]: the “excess over highest single agent” value was -152. Consider `Cc1ccc2nc(NC(=O)CSc3nc4c(c(=O)n3-c3ccccc3)SCC4)sc2c1` + Cc1sc2c(c1C)C(c1ccc(Cl)cc1)=N[C@@H](CC(=O)OC(C)(C)C)c1nnc(C)n1-2 [NCGC00250412-19], for which the “excess over highest single agent” value was found to be 84.8.

`CC(C)(C)OC(=O)CN(Cc1ccc(Cl)cc1)Cc1ccc([N+](=O)[O-])s1` + Cc1sc2c(c1C)C(c1ccc(Cl)cc1)=N[C@@H](CC(=O)OC(C)(C)C)c1nnc(C)n1-2 [NCGC00250412-19]: the “excess over highest single agent” value stood at 27. As to `Cn1c(=O)c(-c2c(Cl)cccc2Cl)cc2cnc(Nc3cccc(C(=O)O)c3)nc21` + Cc1sc2c(c1C)C(c1ccc(Cl)cc1)=N[C@@H](CC(=O)OC(C)(C)C)c1nnc(C)n1-2 [NCGC00250412-19], the “excess over highest single agent” value was -131. Take `Cc1cc(OCCCc2c(C(=O)O)n(Cc3cccnc3)c3c(-c4c(COc5ccc(N6CCN([S+](C)(=O)[O-])CC6)cc5)nn(C)c4C)cccc23)cc(C)c1Cl` + Cc1sc2c(c1C)C(c1ccc(Cl)cc1)=N[C@@H](CC(=O)OC(C)(C)C)c1nnc(C)n1-2 [NCGC00250412-19]: the “excess over highest single agent” value is -31.2. With `CCOC(=O)N1CCN([N+]([O-])=NOc2ccc([N+](=O)[O-])cc2[N+](=O)[O-])CC1` + Cc1sc2c(c1C)C(c1ccc(Cl)cc1)=N[C@@H](CC(=O)OC(C)(C)C)c1nnc(C)n1-2 [NCGC00250412-19] the figure was -84.4. With `O=C(c1ccc(Nc2nccc(-c3cc4ccccc4s3)n2)cc1)N1CCC(N2CCCC2)CC1` + Cc1sc2c(c1C)C(c1ccc(Cl)cc1)=N[C@@H](CC(=O)OC(C)(C)C)c1nnc(C)n1-2 [NCGC00250412-19] the figure was -181; with `CNC(=O)c1ccc(N2C(=S)N(c3ccc(C#N)c(C(F)(F)F)c3)C(=O)C23CCC3)cc1F` + Cc1sc2c(c1C)C(c1ccc(Cl)cc1)=N[C@@H](CC(=O)OC(C)(C)C)c1nnc(C)n1-2 [NCGC00250412-19], -51.1. With `O=C(OCC#CCSc1nnc(-c2cccc3ccccc23)o1)c1cc2ccccc2s1` + Cc1sc2c(c1C)C(c1ccc(Cl)cc1)=N[C@@H](CC(=O)OC(C)(C)C)c1nnc(C)n1-2 [NCGC00250412-19] the figure was -169; with `O=C1CSC(=O)N1C(CCc1ccncc1)COc1ccc(-c2cccc([N+](=O)[O-])c2)cc1` (configuration not stated) + Cc1sc2c(c1C)C(c1ccc(Cl)cc1)=N[C@@H](CC(=O)OC(C)(C)C)c1nnc(C)n1-2 [NCGC00250412-19], -96.7. Take `CS[C@H]1SC[C@H]2C(=O)N(C)[C@@H](C(C)C)C(=O)OC[C@@H](NC(=O)c3cnc4ccccc4n3)C(=O)N[C@@H](C)C(=O)N(C)[C@@H]1C(=O)N(C)[C@@H](C(C)C)C(=O)OC[C@@H](NC(=O)c1cnc3ccccc3n1)C(=O)N[C@@H](C)C(=O)N2C` + Cc1sc2c(c1C)C(c1ccc(Cl)cc1)=N[C@@H](CC(=O)OC(C)(C)C)c1nnc(C)n1-2 [NCGC00250412-19]: the “excess over highest single agent” value was found to be 15.3.
